Targets with a hit are over-represented here; the source holds about 7,900 in all. About 0.6% of all pairs of compound and target were hits.
Columns and labels:
Assay in all cases: log2 fold change, soluble protein after heating vs DMSO (PISA); higher = thermal stabilisation; K562 cells, 10 uM, 30 min; active = over 0.2 and 3.5 SD of the protein, either way, in both replicates (recomputed)
epoxomicin = compound: CC[C@H](C)[C@@H](C(=O)N[C@@H]([C@@H](C)O)C(=O)N[C@@H](CC(C)C)C(=O)[C@]1(CO1)C)NC(=O)[C@H]([C@@H](C)CC)N(C)C(=O)C [epoxomicin]
Outline: (§1)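 K562 cells at 2×10^6 cells/mL were treated for 30 min with 10 μM compound, and aliquots were heated for 3 min over 48°C-58°C before pooling. Extraction used PBS with 0.5% NP-40 at 4°C, and soluble protein was the supernatant after 21,000xg for 90 min, measured by TMTpro 16plex LC-MS/MS with channel sums equalised. Thermal stability values, relative to control samples and from duplicates, are log2 fold changes.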

[1] = compound: CN(C)CC(=O)Nc1ccc2[nH]c(=O)c3ccccc3c2c1
Outline: as §1

rosiglitazone = compound: CN(CCOC1=CC=C(C=C1)C[C@H]2C(=O)NC(=O)S2)C3=CC=CC=N3 (racemic) [rosiglitazone]
Outline: as §1

[2] = compound: CN1C2=C(C3=C1C(=O)N(N=C3)CC4=CC(=CC=C4)N)SC(=C2)S(=O)C
Outline: as §1

saracatinib = compound: CN1CCN(CCOc2cc(OC3CCOCC3)c3c(Nc4c(Cl)ccc5c4OCO5)ncnc3c2)CC1 [saracatinib]
Outline: as §1

sotrastaurin = compound: CN1CCN(c2nc(C3=C(c4c[nH]c5ccccc45)C(=O)NC3=O)c3ccccc3n2)CC1 [sotrastaurin]
Outline: as §1

Tubastatin A = compound: CN1CCc2c(c3ccccc3n2Cc2ccc(C(=O)NO)cc2)C1 [Tubastatin A]
Outline: as §1

defactinib = compound: CNC(=O)c1ccc(Nc2ncc(C(F)(F)F)c(NCc3nccnc3N(C)S(C)(=O)=O)n2)cc1 [defactinib]
Outline: as §1

[3] = compound: CNc1nc(-c2ccc3c(N)n[nH]c3c2)cc(N2C[C@@H](C(=O)NC3CCCCC3)CC[C@H]2C)n1
Outline: as §1

[4] = compound: COC(=O)[C@H](CCSC)NC(=O)C1=C(C=C(C=C1)NC[C@H](CS)N)C2=CC=CC=C2
Outline: as §1

[5] = compound: CC[C@@H]1C(=O)N(C)c2cnc(Nc3ccc(C(=O)NC4CCN(C)CC4)cc3OC)nc2N1C1CCCC1
Outline: as §1

rucaparib = compound: CNCc1ccc(-c2[nH]c3cc(F)cc4c3c2CCNC4=O)cc1 [rucaparib]
Outline: as §1

encorafenib = compound: COC(=O)N[C@@H](C)CNc1nccc(-c2cn(C(C)C)nc2-c2cc(Cl)cc(NS(C)(=O)=O)c2F)n1 [encorafenib]
Outline: as §1

volasertib = compound: CC[C@@H]1C(=O)N(C)c2cnc(Nc3ccc(C(=O)N[C@H]4CC[C@H](N5CCN(CC6CC6)CC5)CC4)cc3OC)nc2N1C(C)C [volasertib]
Outline: as §1

[6] = compound: CC[C@H](C)N1C=C(C2=C(C=C(C=C21)C3=CN=C(C=C3)N4CCNCC4)C(=O)NCC5=C(C=C(NC5=O)C)C)C
Outline: as §1

[7] = compound: CCn1c(C(=O)N(C2CC2)C2CC2)cc2c3c(ncn3C)c(Nc3cc(C)n(C)n3)nc21
Outline: as §1

[8] = compound: CCn1cc(-c2ccnc3[nH]c(-c4cccc(CN(C)C)c4)cc23)c(-c2ccc(NC(=O)N(C)C)cc2)n1
Outline: as §1

[9] = compound: CN1CCC(CNc2ccc3ncc(-c4cccc(OC(F)(F)F)c4)n3n2)CC1
Outline: as §1

alvocidib = compound: CN1CC[C@H](c2c(O)cc(O)c3c(=O)cc(-c4ccccc4Cl)oc23)[C@H](O)C1 [alvocidib]
Outline: as §1

[10] = compound: CNC(=O)C1=CC=CC=C1NC2=NC(=NC=C2Cl)NC3=C(C=C(C=C3)N4CCOCC4)OC
Outline: as §1

Measured: log2 fold change

MFAP3 (UniProt P55082)
Sequence of UniProt P55082 (P55082 whole entry, looked up): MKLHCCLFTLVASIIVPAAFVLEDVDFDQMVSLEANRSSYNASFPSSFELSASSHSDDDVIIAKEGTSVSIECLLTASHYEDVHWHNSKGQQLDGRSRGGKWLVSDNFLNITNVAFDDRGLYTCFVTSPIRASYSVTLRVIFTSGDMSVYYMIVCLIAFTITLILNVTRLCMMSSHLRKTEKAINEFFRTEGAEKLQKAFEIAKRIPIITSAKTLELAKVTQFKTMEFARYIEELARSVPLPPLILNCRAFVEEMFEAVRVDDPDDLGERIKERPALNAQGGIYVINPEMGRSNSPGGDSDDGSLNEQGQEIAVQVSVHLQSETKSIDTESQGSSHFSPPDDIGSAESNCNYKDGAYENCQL
inactive: epoxomicin -0.054 | [1] -0.118 | rosiglitazone 0.046 | [2] -0.008 | saracatinib 0.088 | sotrastaurin 0.019 | Tubastatin A 0.068 | defactinib 0.306 | [3] 0.002 | [4] -0.189

KIF1B isoform 3 (UniProt O60333)
inactive: [5] 0.193 | [1] -0.032 | defactinib 0.127 | rucaparib -0.046 | encorafenib -0.222 | [4] 0.17

ITGA2B (UniProt P08514)
inactive: volasertib 0.134 | [6] -0.211 | epoxomicin -0.089 | [7] -0.011 | [8] -0.173 | [1] 0.067 | [2] 0.117 | [9] -0.07 | saracatinib 0.025 | sotrastaurin -0.03 | alvocidib 0.111 | Tubastatin A -0.043 | [10] 0.037 | defactinib 0.059 | [3] -0.036 | [4] 0.058

LEPROT (UniProt O15243)
Sequence of UniProt O15243 (O15243 whole entry, looked up): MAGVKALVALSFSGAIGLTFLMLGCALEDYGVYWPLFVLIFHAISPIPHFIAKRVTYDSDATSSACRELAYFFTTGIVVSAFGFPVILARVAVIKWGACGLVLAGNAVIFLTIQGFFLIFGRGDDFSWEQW
inactive: [5] -0.052 | epoxomicin 0.129 | [7] -0.11 | [8] 0.075 | [2] 0.117 | [9] -0.03 | saracatinib -0.261 | alvocidib 0.071 | Tubastatin A -0.133 | [10] 0.087 | rucaparib 0.028 | [3] -0.25 | encorafenib -0.077

MAP2K5 (UniProt Q13163)
inactive: [2] 0.457 | saracatinib 0.445 | alvocidib -0.008 | [3] 0.004

MAP3K20 isoform 2 (UniProt Q9NYL2)
inactive: volasertib -0.1 | [6] -0.067 | epoxomicin -0.03 | [7] 0.018 | sotrastaurin 0.059 | Tubastatin A 0.093 | [10] -0.024

MAPRE3 isoform 2 (UniProt Q9UPY8)
inactive: volasertib 0.165 | [6] 0.04 | alvocidib -0.075 | Tubastatin A 0.13

IGFBP3 isoform 2 (UniProt P17936)
Sequence of UniProt P17936 (P17936 whole entry, looked up): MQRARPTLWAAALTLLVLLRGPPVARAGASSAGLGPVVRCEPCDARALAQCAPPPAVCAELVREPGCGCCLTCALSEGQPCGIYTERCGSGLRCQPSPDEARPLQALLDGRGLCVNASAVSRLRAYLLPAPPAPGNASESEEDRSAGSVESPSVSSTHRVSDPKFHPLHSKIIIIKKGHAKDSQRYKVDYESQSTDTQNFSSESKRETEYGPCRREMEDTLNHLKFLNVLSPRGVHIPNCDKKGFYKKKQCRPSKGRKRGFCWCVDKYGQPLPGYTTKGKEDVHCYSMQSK
inactive: volasertib -0.507 | epoxomicin -0.251 | [8] 0.075 | [1] -0.238 | [2] 0.199 | [9] -0.555 | saracatinib -0.092 | sotrastaurin 0.245 | alvocidib 0.251 | Tubastatin A 0.001 | defactinib 0.17 | [3] -0.08 | [4] 0.045

LSR (UniProt M0QZL9)
inactive: epoxomicin 0.076 | [1] -0.125 | sotrastaurin 0.042 | defactinib 0.065 | [4] -0.249

MAPK7 (UniProt Q13164)
Sequence of UniProt Q13164 (Q13164 whole entry, looked up): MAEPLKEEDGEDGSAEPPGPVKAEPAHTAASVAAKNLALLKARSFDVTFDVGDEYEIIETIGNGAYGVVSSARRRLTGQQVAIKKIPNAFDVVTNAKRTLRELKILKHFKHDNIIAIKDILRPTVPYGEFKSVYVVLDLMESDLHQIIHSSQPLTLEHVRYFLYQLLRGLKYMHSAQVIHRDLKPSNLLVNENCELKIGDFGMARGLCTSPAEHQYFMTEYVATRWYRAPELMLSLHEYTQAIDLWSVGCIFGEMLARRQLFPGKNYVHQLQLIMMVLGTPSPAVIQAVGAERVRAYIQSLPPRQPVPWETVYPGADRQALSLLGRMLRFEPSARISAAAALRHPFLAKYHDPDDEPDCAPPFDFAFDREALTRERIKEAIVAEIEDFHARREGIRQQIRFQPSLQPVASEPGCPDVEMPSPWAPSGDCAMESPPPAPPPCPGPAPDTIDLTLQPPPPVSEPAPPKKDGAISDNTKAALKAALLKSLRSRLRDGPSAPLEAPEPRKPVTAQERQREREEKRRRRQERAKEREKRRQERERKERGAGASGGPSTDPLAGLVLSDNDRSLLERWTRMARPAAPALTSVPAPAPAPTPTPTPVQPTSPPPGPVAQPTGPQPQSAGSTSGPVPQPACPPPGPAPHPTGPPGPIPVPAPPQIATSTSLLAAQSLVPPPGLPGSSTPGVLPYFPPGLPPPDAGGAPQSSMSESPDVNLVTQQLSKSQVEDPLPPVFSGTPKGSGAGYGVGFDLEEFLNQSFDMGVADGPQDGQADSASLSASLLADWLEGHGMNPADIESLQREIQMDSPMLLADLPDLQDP
inactive: epoxomicin 0.093 | [8] -0.049 | [9] -0.125

LRRFIP1 isoform 4 (UniProt Q32MZ4)
inactive: epoxomicin -0.113 | [7] -0.1 | [8] 0.212 | [2] 0.105 | [9] 0.349 | saracatinib 0.008 | alvocidib 0.481 | [10] -0.111 | [3] -0.089

LDLRAP1 (UniProt Q5SW96)
Sequence of UniProt Q5SW96 (Q5SW96 whole entry, looked up): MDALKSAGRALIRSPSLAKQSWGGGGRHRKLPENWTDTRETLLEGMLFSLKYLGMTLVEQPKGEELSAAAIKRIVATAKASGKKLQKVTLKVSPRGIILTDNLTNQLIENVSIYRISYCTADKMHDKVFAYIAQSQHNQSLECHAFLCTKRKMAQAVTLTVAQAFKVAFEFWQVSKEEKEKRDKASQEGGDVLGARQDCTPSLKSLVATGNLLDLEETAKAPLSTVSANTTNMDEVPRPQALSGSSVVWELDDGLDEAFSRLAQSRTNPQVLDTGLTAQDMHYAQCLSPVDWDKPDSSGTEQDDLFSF
inactive: [7] -0.045 | rosiglitazone -0.023 | [10] -0.014

LIN52 (UniProt Q52LA3)
Sequence of UniProt Q52LA3 (Q52LA3 whole entry, looked up): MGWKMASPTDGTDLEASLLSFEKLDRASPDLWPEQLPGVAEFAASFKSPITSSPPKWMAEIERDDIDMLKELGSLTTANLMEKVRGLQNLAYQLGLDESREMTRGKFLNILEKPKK
inactive: [2] 0.003 | saracatinib 0.038 | [3] -0.059

LOX (UniProt P28300)
inactive: [6] -0.191 | [7] -0.028 | rosiglitazone 0.072 | [10] -0.303

LYN isoform 2 (UniProt P07948)
Sequence of UniProt P07948 (P07948 whole entry, looked up): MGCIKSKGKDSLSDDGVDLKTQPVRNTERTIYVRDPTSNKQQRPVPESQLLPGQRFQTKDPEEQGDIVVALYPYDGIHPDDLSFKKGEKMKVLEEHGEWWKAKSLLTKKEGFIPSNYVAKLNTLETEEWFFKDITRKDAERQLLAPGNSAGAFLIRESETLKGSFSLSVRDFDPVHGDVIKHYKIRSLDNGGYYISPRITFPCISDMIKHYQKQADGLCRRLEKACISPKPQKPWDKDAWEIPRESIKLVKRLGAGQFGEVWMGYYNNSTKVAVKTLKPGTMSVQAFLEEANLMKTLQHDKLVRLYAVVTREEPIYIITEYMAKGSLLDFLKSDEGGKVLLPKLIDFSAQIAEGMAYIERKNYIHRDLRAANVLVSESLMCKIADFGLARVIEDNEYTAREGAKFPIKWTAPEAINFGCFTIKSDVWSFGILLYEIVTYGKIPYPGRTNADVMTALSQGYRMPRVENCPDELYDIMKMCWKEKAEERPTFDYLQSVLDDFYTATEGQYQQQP
inactive: volasertib -0.003 | [6] 0.036 | epoxomicin 0.246 | [7] 0.076 | [1] 0.007 | sotrastaurin 0.034 | alvocidib 0.015 | [10] 0.043 | defactinib -0.035 | [4] -0.004

JAK3 (UniProt P52333)
Sequence of UniProt P52333 (P52333 whole entry, looked up): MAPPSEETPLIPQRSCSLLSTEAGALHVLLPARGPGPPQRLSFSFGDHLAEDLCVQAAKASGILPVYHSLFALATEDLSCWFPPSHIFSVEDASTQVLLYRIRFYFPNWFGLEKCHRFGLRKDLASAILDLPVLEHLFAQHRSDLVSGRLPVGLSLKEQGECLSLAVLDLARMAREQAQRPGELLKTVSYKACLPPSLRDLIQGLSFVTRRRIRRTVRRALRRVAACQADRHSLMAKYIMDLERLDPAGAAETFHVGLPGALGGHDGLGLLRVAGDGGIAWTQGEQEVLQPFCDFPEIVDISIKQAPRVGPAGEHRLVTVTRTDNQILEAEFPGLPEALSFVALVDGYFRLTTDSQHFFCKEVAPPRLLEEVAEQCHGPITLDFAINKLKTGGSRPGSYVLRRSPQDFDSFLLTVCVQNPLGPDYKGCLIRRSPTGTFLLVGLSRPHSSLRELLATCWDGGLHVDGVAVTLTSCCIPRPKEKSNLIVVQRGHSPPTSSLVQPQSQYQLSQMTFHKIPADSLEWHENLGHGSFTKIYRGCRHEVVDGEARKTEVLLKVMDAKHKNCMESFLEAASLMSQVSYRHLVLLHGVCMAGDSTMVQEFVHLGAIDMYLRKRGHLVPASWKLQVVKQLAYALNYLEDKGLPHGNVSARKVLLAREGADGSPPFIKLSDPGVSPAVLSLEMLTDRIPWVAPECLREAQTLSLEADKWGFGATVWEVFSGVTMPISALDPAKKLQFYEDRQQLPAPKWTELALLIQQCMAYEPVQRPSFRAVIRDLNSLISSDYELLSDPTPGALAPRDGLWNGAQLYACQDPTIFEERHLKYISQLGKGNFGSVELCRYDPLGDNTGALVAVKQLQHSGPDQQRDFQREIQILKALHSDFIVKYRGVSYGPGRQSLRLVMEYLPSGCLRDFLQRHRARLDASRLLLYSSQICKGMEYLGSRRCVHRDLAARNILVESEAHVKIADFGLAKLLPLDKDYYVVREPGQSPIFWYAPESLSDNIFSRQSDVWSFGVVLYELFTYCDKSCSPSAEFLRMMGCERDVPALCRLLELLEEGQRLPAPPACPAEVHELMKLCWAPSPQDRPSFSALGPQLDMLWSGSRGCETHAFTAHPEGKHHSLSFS
inactive: volasertib -0.075 | [6] 0.09 | epoxomicin -0.033 | [7] 0.081 | [8] 0.128 | [1] -0.042 | rosiglitazone 0.011 | [2] -0.01 | [9] 0.012 | saracatinib -0.03 | sotrastaurin -0.042 | alvocidib 0.004 | Tubastatin A -0.016 | [10] 0.116 | defactinib 0.003 | [3] -0.158 | [4] -0.056

INTS5 (UniProt Q6P9B9)
Sequence of UniProt Q6P9B9 (Q6P9B9 whole entry, looked up): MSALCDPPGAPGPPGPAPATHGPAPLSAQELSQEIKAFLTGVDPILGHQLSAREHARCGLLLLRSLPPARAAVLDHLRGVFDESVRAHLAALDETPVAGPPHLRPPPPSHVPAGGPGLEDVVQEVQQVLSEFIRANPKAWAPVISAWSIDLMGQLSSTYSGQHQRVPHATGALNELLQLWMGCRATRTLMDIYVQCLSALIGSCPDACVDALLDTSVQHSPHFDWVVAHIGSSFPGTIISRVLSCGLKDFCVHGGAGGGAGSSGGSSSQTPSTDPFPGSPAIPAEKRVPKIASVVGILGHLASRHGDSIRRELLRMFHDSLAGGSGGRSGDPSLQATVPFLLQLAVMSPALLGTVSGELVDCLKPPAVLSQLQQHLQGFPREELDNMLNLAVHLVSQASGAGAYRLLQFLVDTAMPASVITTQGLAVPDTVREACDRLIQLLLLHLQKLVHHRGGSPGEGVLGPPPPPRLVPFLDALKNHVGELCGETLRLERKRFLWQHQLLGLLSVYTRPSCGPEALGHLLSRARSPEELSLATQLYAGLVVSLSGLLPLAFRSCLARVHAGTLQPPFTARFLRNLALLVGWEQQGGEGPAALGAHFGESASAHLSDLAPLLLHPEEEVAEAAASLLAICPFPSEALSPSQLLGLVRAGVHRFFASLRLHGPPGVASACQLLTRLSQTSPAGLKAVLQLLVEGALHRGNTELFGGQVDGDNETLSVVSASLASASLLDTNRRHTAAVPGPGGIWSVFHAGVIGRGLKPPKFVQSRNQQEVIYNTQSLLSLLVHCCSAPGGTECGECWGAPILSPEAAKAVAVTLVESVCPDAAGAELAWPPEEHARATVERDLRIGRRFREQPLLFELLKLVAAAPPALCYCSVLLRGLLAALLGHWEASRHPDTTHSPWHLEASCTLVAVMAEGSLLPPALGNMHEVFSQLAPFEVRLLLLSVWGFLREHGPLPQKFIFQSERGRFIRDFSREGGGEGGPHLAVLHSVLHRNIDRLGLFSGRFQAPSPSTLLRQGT
inactive: volasertib -0.152 | [6] 0.049 | epoxomicin 0.052 | [7] -0.046 | [1] -0.003 | rosiglitazone 0.212 | [2] -0.133 | saracatinib -0.051 | sotrastaurin -0.06 | Tubastatin A -0.133 | [10] -0.086 | defactinib -0.058 | [3] 0.044 | [4] 0

KIF13A isoform 4 (UniProt Q9H1H9)
inactive: sotrastaurin -0.027 | alvocidib -0.091

LGALS8 isoform 2 (UniProt O00214)
Sequence of UniProt O00214 (O00214 whole entry, looked up): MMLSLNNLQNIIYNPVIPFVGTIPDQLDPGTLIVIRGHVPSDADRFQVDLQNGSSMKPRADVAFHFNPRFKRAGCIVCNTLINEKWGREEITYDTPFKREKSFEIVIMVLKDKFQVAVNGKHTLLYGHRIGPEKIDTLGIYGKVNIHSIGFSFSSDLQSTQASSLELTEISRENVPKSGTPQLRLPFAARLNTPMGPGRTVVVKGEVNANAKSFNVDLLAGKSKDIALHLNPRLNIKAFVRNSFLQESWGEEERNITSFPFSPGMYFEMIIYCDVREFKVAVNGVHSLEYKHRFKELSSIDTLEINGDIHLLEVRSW
inactive: [5] 0.19 | epoxomicin -0.05 | [7] -0.029 | [8] -0.121 | [1] 0.067 | rosiglitazone -0.263 | [2] 0.328 | saracatinib -0.359 | sotrastaurin -0.323 | alvocidib 0.053 | Tubastatin A 0.07 | [10] -0.244 | defactinib 0.104 | rucaparib 0.306 | [3] 0.141 | encorafenib 0.218 | [4] -0.051
active: [9] 0.93

LMNA isoform 2 (UniProt P02545)
inactive: Tubastatin A 0.052
